About 83,000 compounds went through this panel and 20% of them were active in at least one assay; those are over-represented in the sample as a whole.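 Single-concentration screen, 48 h exposure, 96-well plates. Endpoint: percent growth. Below 10 = active.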 Active and inactive are the calls of the source.

Drawing on PubChem BioAssay (NCI), this text covers growth for 21 compounds.

Common to all, as to assay: NCI-60 one-dose screen, 48 h (100 = growth as untreated, 0 = no growth, -100 = all killed)
Holding throughout (details): 10 µM unless noted

Test [1] deals with SK-MEL-2 melanoma.
For test [2], the system named is EKVX NSCLC.
The subject of test [3] is SN12C renal.
Test [4] has as its system UO-31 renal.
The subject of test [5] is TK-10 renal.
For test [6], the system named is ACHN renal.
For test [7], the system named is CAKI-1 renal.
Test [8] relates to A498 renal.
For test [9], the system named is CCRF-CEM leukemia.
Test [10] deals with MOLT-4 leukemia.

Turning to `COc1ncc(-c2ccc3nccc(C#CCCCCC(=O)NO)c3c2)cc1NS(=O)(=O)c1ccc(F)cc1F`, the growth in test [1] is -60.7% (active); in [2], 4.18% (active); in [3] it was 15% (inactive); in [4], 8.08% (active); in test [5], -25.1% (active); in [6], 10.7% (inactive). Besides, the growth in test [7] was 6.12% (active); in [8], -76.1% (active); in test [9] it was -8.34% (active); in [10], -18% (active).
On to `c1ccc2c(c1)CN(CCCN1CCOCC1)C2`, for which the growth in [1] is 105% (inactive); in test [2], 100% (inactive); in [3], 96.6% (inactive); in test [4], 93.1% (inactive); in test [5], 95.4% (inactive); in test [6] it was 100% (inactive). For the same compound, the growth in [7] was 87.2% (inactive); in test [8], 101% (inactive); in [9] it was 102% (inactive); in test [10] it was 103% (inactive).
With `O=c1[nH]cnc2c1ccn2C1OC(CO)C(O)C1O` (stereo not given), the growth was 21.2% (inactive) in [1]; 79% (inactive) in test [2]; 63.1% (inactive) in test [3]; 37.9% (inactive) in test [4]; 52.7% (inactive) in [5]; 27.8% (inactive) in test [6]. In addition, the growth in [7] is 37.2% (inactive); in test [8], 57.5% (inactive); in test [9], 64.1% (inactive); in test [10], 53.6% (inactive).
Turning to `c1cc2ccc1CNCCN1CCNCc3ccc(cc3)Oc3ccc(cc3)CNCCN(CCNCc3ccc(cc3)O2)CCNCc2ccc(cc2)Oc2ccc(cc2)CNCC1`, the growth is -94.5% (active) in test [1]; 15.2% (inactive) in test [2]; -80.5% (active) in [3]; 85.3% (inactive) in test [4]; 29.4% (inactive) in test [5]; 84.4% (inactive) in [6]. Also, the growth in test [7] is 47.5% (inactive); in test [8], 48% (inactive); in test [9] it was -17.4% (active); in [10], -45.4% (active).
For `COc1ccc(-c2cc(-c3ccccc3)nc(SCCCCCC(=O)NO)n2)cc1`, the growth in test [1] was 61.4% (inactive); in test [2], 67.5% (inactive); in test [3], 81.4% (inactive); in [4] it was 41.6% (inactive); in test [5] it was 34.8% (inactive); in test [6] it was 48.9% (inactive). Further, the growth was 33.4% (inactive) in test [7], 57.1% (inactive) in test [8], 13.8% (inactive) in test [9] and 9.24% (active) in test [10].
In the case of `Cc1ccc(NCCN2CCCCC2)c2c(=O)c3ccccc3sc12`, the growth is 45.6% (inactive) in [1]; 68.6% (inactive) in [2]; 32% (inactive) in test [3]; -16.6% (active) in [4]; 42.6% (inactive) in [5]; 15.9% (inactive) in test [6]. For the same compound, the growth in test [7] is 38.6% (inactive); in test [8] it was 28.3% (inactive); in test [9] it was 30.2% (inactive); in [10], 11.4% (inactive).
Regarding `Cn1cc(-c2noc(-c3cn(C)c4ncc(F)cc34)n2)c2ccccc21`, the growth in test [1] is 93.8% (inactive); in test [2] it was 34.3% (inactive); in [3], 33.6% (inactive); in [4] it was 61.7% (inactive); in [5] it was 38.9% (inactive); in test [6] it was 66.3% (inactive). For the same compound, the growth in [7] is 47.1% (inactive); in [8], 62.9% (inactive); in test [9], 78% (inactive); in [10] it was 77.4% (inactive).
As for `CCOC(=O)/C(C#N)=C(\C)CCc1ccccc1`, the growth in test [1] is 106% (inactive); in test [2], 105% (inactive); in test [3] it was 118% (inactive); in test [4], 99.6% (inactive); in test [5], 140% (inactive); in [6] it was 101% (inactive). Further, the growth in [7] is 80.9% (inactive); in test [8], 77.9% (inactive); in [9], 102% (inactive); in test [10], 153% (inactive).
`O=[N+]([O-])c1cc([N+](=O)[O-])c(C(F)(F)F)cc1NN=C(c1ccc(O)cc1)c1ccc(O)cc1`: the growth in test [1] was -80.3% (active); in [2], 92.7% (inactive); in test [3], 79.7% (inactive); in [4], -79.4% (active); in test [5], 123% (inactive); in test [6], 12.8% (inactive). Besides, the growth in [7] is 98% (inactive); in test [8] it was 103% (inactive); in test [9], 112% (inactive); in test [10], 107% (inactive).
As to `CSc1nc(N)c(N=Nc2ccc(S(=O)(=O)Nc3nnc(C)s3)cc2)c(=O)[nH]1`, the growth in [1] was 113% (inactive); in [2] it was 155% (inactive); in test [3] it was 92.1% (inactive); in test [4] it was 76.9% (inactive); in test [5], 108% (inactive); in [6], 102% (inactive). In addition, the growth in test [7] is 139% (inactive); in test [8], 97.7% (inactive); in [9], 128% (inactive); in test [10], 106% (inactive).
Turning to `Cc1cc(C)c(O)c(CNCCCNCc2cc(C)cc(C)c2O)c1`, the growth in test [1] was 88.5% (inactive); in test [2], 75% (inactive); in test [3] it was 73.4% (inactive); in test [4], 28.2% (inactive); in test [5], 77% (inactive); in test [6], 73.6% (inactive). In addition, the growth was 62.1% (inactive) in [7], 47% (inactive) in [8], 68.4% (inactive) in [9] and 67.5% (inactive) in test [10].
On to `CC[C@@](C)(NC(=O)[C@H](C)NC(=O)CCNC(=O)C(C)(C)NC(=O)[C@H](C)NC(=O)[C@@H]1CCCN1C(=O)[C@@](C)(CC)NC(=O)[C@H](Cc1ccccc1)NC(=O)C1CCCN1C(=O)C(C)(C)NC(=O)C1CCCN1C(=O)C(C)(C)NC(C)=O)C(=O)NCCC(=O)N[C@@H](CC(C)C)C(=O)NC(C)(C)C(=O)NCCC(=O)N[C@@H](CC(C)C)C(=O)NC(C)(C)C(=O)NC(C)(C)C(=O)N[C@@H](CC(C)C)C(=O)NCCC(=O)NCO` (stereo not given in full), for which the growth in test [1] was -89% (active); in [2], -100% (active); in test [3], -76.7% (active); in test [4], -90.7% (active); in [5], -98.9% (active); in test [6], -90.1% (active). Further, the growth in test [7] is -98.2% (active); in test [8] it was -97.4% (active); in test [9] it was -61.1% (active); in test [10], -61.1% (active).
Turning to `O=C(Oc1ccc(Cl)cc1[N+](=O)[O-])Oc1ccc(Cl)cc1[N+](=O)[O-]`, the growth is 103% (inactive) in [1]; 108% (inactive) in [2]; 107% (inactive) in test [3]; 88.8% (inactive) in test [4]; 120% (inactive) in test [5]; 108% (inactive) in test [6]. Further, the growth in [7] was 104% (inactive); in test [8], 154% (inactive); in [9], 102% (inactive); in test [10], 97.8% (inactive).
As for `CN(C)CCCNc1nc(-c2cccc(C(Cl)(Cl)Cl)c2)nc(C(Cl)(Cl)Cl)n1`, the growth in [1] was 99% (inactive); in test [2], 104% (inactive); in test [3], 102% (inactive); in [4], 83.5% (inactive); in [5], 115% (inactive); in test [6], 108% (inactive). The growth in test [7] is 98.2% (inactive); in test [8] it was 65.9% (inactive); in [9], 98.3% (inactive); in [10], 84.4% (inactive).
As for `N/C(=N\c1nc2ccccc2[nH]1)NC(=O)Cc1cccc2ccccc12`, the growth was 65.6% (inactive) in test [1]; 75.6% (inactive) in test [2]; 98.8% (inactive) in test [3]; 50.3% (inactive) in test [4]; 106% (inactive) in [5]; 88.9% (inactive) in test [6]. For the same compound, the growth in [7] was 82.9% (inactive); in test [8], 80.6% (inactive); in test [9], 86% (inactive); in test [10], 30.4% (inactive).
`COc1ccc(-c2cc(-c3ccc(Cl)cc3)nc(NCCCCNc3ccnc4cc(Cl)ccc34)n2)cc1`: the growth in [1] is 78% (inactive); in [2], 77.3% (inactive); in test [3], 77.1% (inactive); in [4], 35.5% (inactive); in [5] it was 107% (inactive); in test [6], 91.8% (inactive). Also, the growth in [7] is 64.3% (inactive); in test [8], 3.15% (active); in test [9] it was 7.63% (active); in test [10] it was 3.22% (active).
As for `Cc1cnc(N)nc1OCCNC(=O)c1cccc(-c2ccc(S(=O)(=O)Nc3ccc4c(c3)N(C(=O)C3CC3)CCC4)cc2)c1`, the growth was 74.4% (inactive) in [1]; 98.9% (inactive) in test [2]; 79.7% (inactive) in [3]; 77.1% (inactive) in test [4]; 93.1% (inactive) in test [5]; 84.9% (inactive) in test [6]. Moreover, the growth was 77.4% (inactive) in test [7], 40.2% (inactive) in test [8], 64.1% (inactive) in test [9] and 37.7% (inactive) in [10].
`COc1ccc(C(=O)/C=C/c2ccccn2)c(O)c1`: the growth in [1] was 89.6% (inactive); in test [2] it was 94.2% (inactive); in test [3] it was 77.8% (inactive); in test [4], 53.1% (inactive); in test [5] it was 92.4% (inactive); in [6] it was 45% (inactive). For the same compound, the growth in test [7] was 61.3% (inactive); in test [8], 91.3% (inactive); in test [9], 10.4% (inactive); in test [10] it was 74.2% (inactive).
As for `O=[N+]([O-])c1cc(CCl)ccc1OCCBr`, the growth in test [1] is 106% (inactive); in test [2] it was 104% (inactive); in [3] it was 99.7% (inactive); in [4] it was 80.8% (inactive); in test [5], 101% (inactive); in test [6], 107% (inactive). In addition, the growth was 92% (inactive) in test [7], 91.9% (inactive) in test [8], 86.6% (inactive) in [9] and 109% (inactive) in test [10].
For the compound `COc1ccc(NC(=O)Nc2ccc(-c3cccnc3)cc2N2CCC(CO)CC2)cc1`, the growth was 73.6% (inactive) in test [1]; 60% (inactive) in test [2]; 70.9% (inactive) in [3]; 97.8% (inactive) in test [4]; 47.1% (inactive) in test [5]; 97.3% (inactive) in test [6]. For the same compound, the growth was 64.1% (inactive) in test [7], 9.13% (active) in test [8], 95.4% (inactive) in test [9] and 93.2% (inactive) in [10].
For `CCOC(=O)c1c[nH]n2c(=S)ncnc12`, the growth in test [1] is 94.8% (inactive); in [2], 108% (inactive); in test [3], 99.4% (inactive); in test [4], 84.8% (inactive); in test [5], 99.6% (inactive); in test [6] it was 99.7% (inactive). For the same compound, the growth in [7] is 102% (inactive); in test [8], 98.5% (inactive); in test [9], 101% (inactive); in test [10], 90.7% (inactive).
